Test results from PubChem BioAssay AID1159580 (chemical genetic matrix, 2015).
“And” between values parts separate entries of the source, which are not always exact repeats. Equal values may be shown once. About 2,000 (36%) of roughly 5,500 compounds were called active. Inconclusive results (about 18%) are left out. Cut-off read from the data, not from the text of the source: active = normalized growth mostly below about 0.91 (no sharp cut-off); inconclusive = no clear call, values can overlap the other calls; inactive = mostly above about 0.92. The list shows a part of the results.

Assay: chemical genetic growth profiling, strain panel (AID 1159580);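 note: tested at 20 µM; growth read once vehicle control cultures reached saturation at 30 °C; 1 = growth at the plate median or of vehicle wells; lower values mean less growth of the strain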
Conditions: S. cerevisiae deletion strains, growth OD

Measured: normalized growth

O=c1c(O)c(-c2ccc(O)c(O)c2)oc2cc(O)ccc12
active: locus YAL013W, strain DEP1, hits give low values 0.836 | locus YDL074C, strain BRE1, hits give low values 0.742 | locus YDR162C, strain NBP2, hits give low values 0.831 | locus YDR502C, strain sam2, hits give low values 0.915 | locus YER167W, strain BCK2, hits give low values 0.9 | locus YGL086W, strain mad1, hits give low values 0.905 | locus YGR078C, strain PAC10, hits give low values 0.756 | locus YGR135W, strain pre9, hits give low values 0.85 | locus YGR229C, strain SMI1, hits give low values 0.372 | locus YHR030C, strain SLT2, hits give low values 0.899 and 0.324 | locus YHR079C, strain IRE1, hits give low values 0.381 | locus YHR129C, strain ARP1, hits give low values 0.861 | locus YIL066C, strain RNR3, hits give low values 0.846 | locus YJL095W, strain BCK1, hits give low values 0.743 and 0.428 | locus YJR043C, strain POL32, hits give low values 0.778 | locus YJR066W, strain TOR1, hits give low values 0.59 | locus YJR075W, strain HOC1, hits give low values 0.83
inactive: locus YAL021C, strain ccr4, hits give low values 1 | locus YAL026C, strain drs2, hits give low values 0.965 | locus YAL030W, strain snc1, hits give low values 1 | locus YBL061C, strain skt5, hits give low values 0.964 | locus YBR009C, strain hhf1, hits give low values 1.01 | locus YBR021W, strain FUR4, hits give low values 0.961 | locus YBR023C, strain chs3, hits give low values 0.961 | locus YBR171W, strain sec66, hits give low values 0.977 | locus YBR229C, strain ROT2, hits give low values 0.993 | locus YBR231C, strain swc5, hits give low values 0.921 | locus YBR279W, strain paf1, hits give low values 0.983 | locus YCL011C, strain gbp2, hits give low values 0.982 | locus YCL016C, strain dcc1, hits give low values 0.977 | locus YCL029C, strain bik1, hits give low values 0.988 | locus YCL069W, strain vba3, hits give low values 1.01 | locus YCR088W, strain abp1, hits give low values 1 | locus YDL005C, strain med2, hits give low values 0.987 | locus YDL035C, strain GPR1, hits give low values 0.864 | locus YDL040C, strain nat1, hits give low values 1 | locus YDL101C, strain DUN1, hits give low values 0.98 | locus YDL134C, strain PPH21, hits give low values 0.955 | locus YDL185W, strain tfp1, hits give low values 0.972 | locus YDL192W, strain arf1, hits give low values 0.946 | locus YDR001C, strain nth1, hits give low values 1 | locus YDR069C, strain doa4, hits give low values 0.904 | locus YDR101C, strain arx1, hits give low values 0.957 | locus YDR137W, strain rgp1, hits give low values 0.978 | locus YDR150W, strain NUM1, hits give low values 0.946 | locus YDR159W, strain sac3, hits give low values 0.934 | locus YDR195W, strain ref2 0.969 | locus YDR297W, strain sur2, hits give low values 0.966 | locus YDR318W, strain mcm21, hits give low values 0.927 | locus YDR334W, strain swr1, hits give low values 0.981 | locus YDR335W, strain msn5, hits give low values 0.995 | locus YDR388W, hits give low values 0.974 | locus YDR392W, strain spt3, hits give low values 0.845 | locus YEL003W, strain gim4, hits give low values 0.961 | locus YEL037C, strain rad23, hits give low values 0.988 | locus YEL061C, strain CIN8 (second series), hits give low values 0.996 | locus YEL061C, strain CIN8, hits give low values 0.95 | locus YER015W, strain faa2, hits give low values 0.974 | locus YER016W, strain bim1, hits give low values 0.989 | locus YER110C, hits give low values 0.982 | locus YER111C, strain swi4, hits give low values 0.97 | locus YER155C, strain BEM2 (second series), hits give low values 0.89 | locus YER155C, strain BEM2, hits give low values 1.02 | locus YFR010W, strain ubp6, hits give low values 0.96 | locus YGL078C, strain dbp3, hits give low values 0.988 | locus YGL167C, strain pmr1, hits give low values 0.972 | locus YGL173C, strain kem1, hits give low values 0.938 | locus YGL227W, strain vid30, hits give low values 0.994 | locus YGL240W, strain doc1, hits give low values 1.03 | locus YGL248W, strain PDE1, hits give low values 0.923 | locus YGL253W, strain hxk2, hits give low values 0.969 | locus YGR252W, strain gcn5, hits give low values 0.873 | locus YHR013C, strain ard1, hits give low values 0.94 | locus YHR027C, strain rpn1, hits give low values 0.988 | locus YHR079C, strain IRE1 (second series), hits give low values 0.978 | locus YHR094C, strain hxt1, hits give low values 1.01 | locus YHR142W, strain chs7, hits give low values 0.982 | locus YHR200W, strain rpn10, hits give low values 0.938 | locus YIL073C, strain SPO22, hits give low values 0.851 | locus YIL125W, strain kgd1, hits give low values 0.967 | locus YIR030C, strain dcg1, hits give low values 1.01 | locus YJL092W, strain hpr5, hits give low values 0.995 | locus YJL095W, strain BCK1 (second series), hits give low values 0.981 | locus YJL115W, strain asf1, hits give low values 0.998 | locus YJL129C, strain trk1, hits give low values 0.966 | locus YJL134W, strain LCB3, hits give low values 1 | locus YJL154C, strain vps35, hits give low values 0.999 | locus YJL164C, strain tpk1, hits give low values 0.985 | locus YJL166W, strain qcr8, hits give low values 0.986 | locus YJL168C, strain set2, hits give low values 0.985 | locus YJL187C, strain SWE1 (second series), hits give low values 0.915
